In PubChem BioAssay:
The source made the active and inactive calls.

Experiments:
[1] = test system: PRMT1 (protein arginine N-methyltransferase 1); test: small molecules binding arginine methyltransferase PRMT1 – biochemical, small-molecule microarray, 635 nm fluorescence, primary screen (AID 1088); settings: higher = more signal;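 note: binding of Prmt1 protein to compounds spotted on small-molecule microarray slides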
[2] = growth effects on S. cerevisiae YJM789 – YJM789 clinical isolate, OD600, 24 h, basal, primary screen (AID 1089); settings: higher = more signal, called active from +8 up or from −8 down;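 note: growth of clinical yeast isolate S. cerevisiae YJM 789 seeded 1000 cells per well; test concentration not given here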
[3] = S. pombe growth modifiers, basal conditions – strain 972, OD600, 24 h, no modulator, primary screen (AID 1090);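 note: basal condition with compound alone and no growth modifier present; test concentration not given here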; settings: S. pombe 972 growth, higher = more signal, called active from +8 up or from −8 down
[4] = budding yeast growth modifiers under rapamycin – strain BY4716, OD600, 96 h, primary screen (AID 1091); note: test concentration not given here; settings: S. cerevisiae BY4716 + rapamycin, higher = more signal, called active from +8 up or from −8 down
[5] = target: Torsin-1A-interacting protein 2 (Homo sapiens) (UniProt Q8NFQ8); test: small molecules binding lysate-expressed LULL1 – cell lysate, human LULL1 lysate, 635/667 nm fluorescence, primary screen (AID 1092); settings: small-molecule microarray, hLULL1 lysate binding, 635 nm fluorescence; higher = more signal;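 note: probe is lysate of COS7 cells overexpressing human LULL1; score merges per-feature 667 nm fluorescence with signal-to-noise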
[6] = optical density change of DRC41 E. coli – strain DRC41, OD650, 24 h, E. coli filamentation project, primary screen (AID 1093);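 note: MC1000 strain lacking acrAB efflux and sulA so SOS filamentation is blocked; test concentration not given here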; settings: E. coli DRC41 growth, higher = more signal, called active from +8 up or from −8 down
[7] = probe aLefty2 binding to arrayed compounds – biochemical, biotinylated probe, 635/667 nm fluorescence, primary screen (AID 1094); settings: small-molecule microarray, higher = more signal;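 note: score merges spot fluorescence near 667 nm with spot signal-to-noise ratio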
[8] = test system: Noggin (protein binding on small-molecule microarray); test: small molecules binding Noggin protein – biochemical, 635/667 nm fluorescence, primary screen (AID 1095); settings: 635 nm fluorescence, higher = more signal;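 note: score merges 667 nm feature fluorescence with signal to noise over triplicate slides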
[9] = target: Neurogenic locus notch homolog protein 3 (Homo sapiens) (UniProt Q9UM47); test: small molecules binding NOTCH3 protein – biochemical, 635/667 nm fluorescence, primary screen (AID 1096); settings: small-molecule microarray, 635 nm fluorescence, higher = more signal
[10] = probe aEGFR binding to arrayed compounds – biochemical, biotinylated probe, 635/667 nm fluorescence, primary screen (AID 1097); settings: small-molecule microarray, higher = more signal;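 note: probe is a biotinylated anti-EGFR antibody binding compounds printed on slides; score combines fluorescence near 667 nm and signal to noise of each spot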
[11] = test system: Plasmodium falciparum Sir2 (PF13_0152, Sir2A); test: Plasmodium falciparum Sir2A binding compounds – biochemical, small-molecule microarray, 635 nm fluorescence, primary screen (AID 1098); settings: fluorescence 635 nm, higher = more signal;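 note: score merges spot fluorescence intensity with its signal-to-noise ratio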
[12] = probe aDKK1 binding to arrayed compounds – biochemical, biotinylated probe, 635/667 nm fluorescence, primary screen (AID 1099); settings: small-molecule microarray, higher = more signal;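 note: score merges 667nm spot fluorescence with signal to noise across triplicate slides; reference of the scale not given here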
[13] = probe aCHRDL2 binding to arrayed compounds – biochemical, biotinylated probe, 635/667 nm fluorescence, primary screen (AID 1100); settings: small-molecule microarray, higher = more signal
[14] = change in splice reporter luminescence, either direction, cell-based, HEK293, spliceosome inhibition project, primary screen (AID 1101); settings: HEK293 splicing luciferase reporter, 24 h, higher = more signal, called active from +8 up or from −8 down;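 note: HEK293 cells carrying a splicing-competent luciferase reporter gene; test concentration not given here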
[15] = target: Fibroblast growth factor 10 (Homo sapiens) (UniProt O15520); test: compounds binding fibroblast growth factor 10 – biochemical, small-molecule microarray, 635 nm fluorescence, primary screen (AID 1102); settings: FGF10 binding, fluorescence 635 nm, higher = more signal
[16] = test system: glycogen synthase kinase-3 (GSK3A per assay name; protocol says GSK3B); test: compounds binding glycogen synthase kinase-3 – biochemical, small-molecule microarray, 635 nm fluorescence, GSK3A, primary screen (AID 1103); settings: fluorescence 635 nm, higher = more signal; note: the record names both GSK3A and GSK3B
[17] = target: Epidermal growth factor receptor (Homo sapiens) (UniProt P00533); test: compounds binding epidermal growth factor receptor – biochemical, small-molecule microarray, 635 nm fluorescence, primary screen (AID 1104); settings: EGFR binding, higher = more signal;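 note: score merges 667 nm emission intensity with spot signal to noise over triplicate slides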
[18] = target: Follistatin-related protein 3 (Homo sapiens) (UniProt O95633); test: compounds binding follistatin-related protein 3 – biochemical, small-molecule microarray, 635 nm fluorescence, primary screen (AID 1105); settings: FSTL3 binding, higher = more signal;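 note: score merges emission near 667 nm and signal to noise per printed spot across three slides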
[19] = target: Dickkopf-related protein 1 (Homo sapiens) (UniProt O94907); test: small molecules binding DKK1 protein – biochemical, small-molecule microarray, 635 nm fluorescence scan, primary screen (AID 1106); settings: higher = more signal;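 note: score merges emission near 667 nm with signal to noise over three replicate slides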
[20] = test system: Inhibin beta A chain (activin A); test: small molecules binding activin A – biochemical, small-molecule microarray, 635 nm fluorescence scan, primary screen (AID 1107); settings: INHBA, higher = more signal;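 note: mouse activin A protein probed at 4.33 µg/mL on printed slides; score merges bound-protein fluorescence near 667 nm with spot signal-to-noise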

Chain of Fibroblast growth factor 10 (Homo sapiens) (O15520 whole entry, looked up): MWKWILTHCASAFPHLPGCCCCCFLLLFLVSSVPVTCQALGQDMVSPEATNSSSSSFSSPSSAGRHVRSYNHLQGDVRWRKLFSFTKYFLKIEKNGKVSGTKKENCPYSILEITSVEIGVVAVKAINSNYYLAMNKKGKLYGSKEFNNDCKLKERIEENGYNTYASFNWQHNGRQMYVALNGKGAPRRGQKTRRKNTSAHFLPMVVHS
Chain of Neurogenic locus notch homolog protein 3 (Homo sapiens) (Q9UM47 whole entry, looked up): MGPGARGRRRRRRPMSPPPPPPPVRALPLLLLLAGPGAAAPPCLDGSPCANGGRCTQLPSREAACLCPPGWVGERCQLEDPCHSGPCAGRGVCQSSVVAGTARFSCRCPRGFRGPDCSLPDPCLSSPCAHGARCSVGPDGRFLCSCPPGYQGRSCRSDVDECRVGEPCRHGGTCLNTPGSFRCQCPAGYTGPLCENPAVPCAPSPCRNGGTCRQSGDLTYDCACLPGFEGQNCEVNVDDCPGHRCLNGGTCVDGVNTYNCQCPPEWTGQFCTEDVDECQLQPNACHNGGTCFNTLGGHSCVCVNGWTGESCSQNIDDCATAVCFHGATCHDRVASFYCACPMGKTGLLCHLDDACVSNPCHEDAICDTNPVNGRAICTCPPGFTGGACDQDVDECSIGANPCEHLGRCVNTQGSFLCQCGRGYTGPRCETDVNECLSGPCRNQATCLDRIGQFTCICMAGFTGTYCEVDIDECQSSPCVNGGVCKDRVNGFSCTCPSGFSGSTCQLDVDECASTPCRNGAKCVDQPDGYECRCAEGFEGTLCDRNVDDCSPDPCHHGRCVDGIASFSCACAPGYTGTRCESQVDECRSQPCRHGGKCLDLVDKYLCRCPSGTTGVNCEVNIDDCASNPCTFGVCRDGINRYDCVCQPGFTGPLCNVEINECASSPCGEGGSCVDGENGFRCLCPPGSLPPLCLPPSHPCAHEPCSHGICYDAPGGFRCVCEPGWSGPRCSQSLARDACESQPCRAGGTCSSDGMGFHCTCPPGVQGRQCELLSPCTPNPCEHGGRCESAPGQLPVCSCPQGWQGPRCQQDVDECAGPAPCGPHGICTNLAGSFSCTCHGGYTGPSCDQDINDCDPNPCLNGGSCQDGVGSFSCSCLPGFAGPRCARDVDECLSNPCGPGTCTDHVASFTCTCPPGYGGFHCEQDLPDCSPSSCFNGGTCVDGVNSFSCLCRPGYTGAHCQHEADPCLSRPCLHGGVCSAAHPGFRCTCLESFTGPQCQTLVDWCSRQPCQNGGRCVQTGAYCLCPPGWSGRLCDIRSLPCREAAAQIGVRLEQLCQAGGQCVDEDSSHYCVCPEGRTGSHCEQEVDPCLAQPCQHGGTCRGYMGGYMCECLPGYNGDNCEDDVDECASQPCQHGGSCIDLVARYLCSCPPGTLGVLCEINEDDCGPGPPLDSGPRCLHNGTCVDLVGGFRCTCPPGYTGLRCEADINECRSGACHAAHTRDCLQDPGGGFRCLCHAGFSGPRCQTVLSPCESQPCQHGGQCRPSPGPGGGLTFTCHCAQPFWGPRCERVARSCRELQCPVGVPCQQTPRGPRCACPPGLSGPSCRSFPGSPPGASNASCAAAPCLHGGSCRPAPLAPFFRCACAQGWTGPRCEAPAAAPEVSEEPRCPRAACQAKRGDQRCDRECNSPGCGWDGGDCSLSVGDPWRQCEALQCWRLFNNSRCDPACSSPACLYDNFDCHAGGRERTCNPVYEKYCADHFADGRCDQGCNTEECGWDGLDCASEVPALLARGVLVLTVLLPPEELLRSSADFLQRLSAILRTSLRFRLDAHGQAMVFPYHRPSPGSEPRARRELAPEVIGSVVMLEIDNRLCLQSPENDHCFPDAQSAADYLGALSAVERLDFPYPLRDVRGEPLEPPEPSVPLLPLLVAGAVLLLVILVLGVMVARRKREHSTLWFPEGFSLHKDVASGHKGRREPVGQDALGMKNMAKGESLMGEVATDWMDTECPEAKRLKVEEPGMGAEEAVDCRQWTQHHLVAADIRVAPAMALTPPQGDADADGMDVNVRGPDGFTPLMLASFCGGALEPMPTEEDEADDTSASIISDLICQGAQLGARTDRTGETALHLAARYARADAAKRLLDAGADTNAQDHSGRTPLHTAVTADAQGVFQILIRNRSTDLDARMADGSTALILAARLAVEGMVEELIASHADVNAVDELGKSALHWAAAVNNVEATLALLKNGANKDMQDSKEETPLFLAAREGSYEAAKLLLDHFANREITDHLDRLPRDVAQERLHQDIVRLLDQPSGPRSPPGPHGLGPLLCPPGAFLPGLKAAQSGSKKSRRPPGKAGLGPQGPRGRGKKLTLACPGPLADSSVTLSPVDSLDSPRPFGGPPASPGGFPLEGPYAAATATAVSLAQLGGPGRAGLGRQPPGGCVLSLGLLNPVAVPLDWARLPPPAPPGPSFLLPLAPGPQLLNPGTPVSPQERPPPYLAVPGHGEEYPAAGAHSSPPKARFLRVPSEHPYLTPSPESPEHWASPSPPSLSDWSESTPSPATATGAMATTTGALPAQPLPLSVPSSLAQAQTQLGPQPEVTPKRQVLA
Chain of Torsin-1A-interacting protein 2 (Homo sapiens) (Q8NFQ8 whole entry, looked up): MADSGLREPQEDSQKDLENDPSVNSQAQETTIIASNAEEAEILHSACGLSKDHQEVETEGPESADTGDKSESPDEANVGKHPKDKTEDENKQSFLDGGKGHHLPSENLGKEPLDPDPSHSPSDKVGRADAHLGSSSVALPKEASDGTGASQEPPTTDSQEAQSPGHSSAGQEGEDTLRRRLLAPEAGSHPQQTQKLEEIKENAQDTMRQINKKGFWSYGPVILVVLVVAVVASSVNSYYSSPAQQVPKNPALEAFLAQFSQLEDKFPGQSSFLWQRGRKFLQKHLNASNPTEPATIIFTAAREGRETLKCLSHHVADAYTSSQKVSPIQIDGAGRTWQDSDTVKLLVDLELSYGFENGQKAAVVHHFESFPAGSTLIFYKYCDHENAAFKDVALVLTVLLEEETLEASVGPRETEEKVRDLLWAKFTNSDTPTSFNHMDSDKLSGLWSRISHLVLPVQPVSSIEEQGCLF
Chain of Dickkopf-related protein 1 (Homo sapiens) (O94907 whole entry, looked up): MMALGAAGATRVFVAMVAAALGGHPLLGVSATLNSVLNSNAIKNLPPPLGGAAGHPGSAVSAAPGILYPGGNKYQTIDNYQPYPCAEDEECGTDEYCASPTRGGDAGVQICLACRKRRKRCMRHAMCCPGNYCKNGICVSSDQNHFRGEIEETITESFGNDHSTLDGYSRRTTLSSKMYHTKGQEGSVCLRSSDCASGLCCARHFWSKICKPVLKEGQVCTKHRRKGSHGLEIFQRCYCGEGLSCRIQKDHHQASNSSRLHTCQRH
Chain of Follistatin-related protein 3 (Homo sapiens) (O95633 whole entry, looked up): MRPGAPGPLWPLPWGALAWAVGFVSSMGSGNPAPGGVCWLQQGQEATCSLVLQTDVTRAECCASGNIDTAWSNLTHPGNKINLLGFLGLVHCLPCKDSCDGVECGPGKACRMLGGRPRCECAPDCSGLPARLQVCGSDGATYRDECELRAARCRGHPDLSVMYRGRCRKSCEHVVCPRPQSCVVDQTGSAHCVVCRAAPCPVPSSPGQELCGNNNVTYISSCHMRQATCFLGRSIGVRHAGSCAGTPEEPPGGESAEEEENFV
Chain of Epidermal growth factor receptor (Homo sapiens) (P00533 whole entry, looked up): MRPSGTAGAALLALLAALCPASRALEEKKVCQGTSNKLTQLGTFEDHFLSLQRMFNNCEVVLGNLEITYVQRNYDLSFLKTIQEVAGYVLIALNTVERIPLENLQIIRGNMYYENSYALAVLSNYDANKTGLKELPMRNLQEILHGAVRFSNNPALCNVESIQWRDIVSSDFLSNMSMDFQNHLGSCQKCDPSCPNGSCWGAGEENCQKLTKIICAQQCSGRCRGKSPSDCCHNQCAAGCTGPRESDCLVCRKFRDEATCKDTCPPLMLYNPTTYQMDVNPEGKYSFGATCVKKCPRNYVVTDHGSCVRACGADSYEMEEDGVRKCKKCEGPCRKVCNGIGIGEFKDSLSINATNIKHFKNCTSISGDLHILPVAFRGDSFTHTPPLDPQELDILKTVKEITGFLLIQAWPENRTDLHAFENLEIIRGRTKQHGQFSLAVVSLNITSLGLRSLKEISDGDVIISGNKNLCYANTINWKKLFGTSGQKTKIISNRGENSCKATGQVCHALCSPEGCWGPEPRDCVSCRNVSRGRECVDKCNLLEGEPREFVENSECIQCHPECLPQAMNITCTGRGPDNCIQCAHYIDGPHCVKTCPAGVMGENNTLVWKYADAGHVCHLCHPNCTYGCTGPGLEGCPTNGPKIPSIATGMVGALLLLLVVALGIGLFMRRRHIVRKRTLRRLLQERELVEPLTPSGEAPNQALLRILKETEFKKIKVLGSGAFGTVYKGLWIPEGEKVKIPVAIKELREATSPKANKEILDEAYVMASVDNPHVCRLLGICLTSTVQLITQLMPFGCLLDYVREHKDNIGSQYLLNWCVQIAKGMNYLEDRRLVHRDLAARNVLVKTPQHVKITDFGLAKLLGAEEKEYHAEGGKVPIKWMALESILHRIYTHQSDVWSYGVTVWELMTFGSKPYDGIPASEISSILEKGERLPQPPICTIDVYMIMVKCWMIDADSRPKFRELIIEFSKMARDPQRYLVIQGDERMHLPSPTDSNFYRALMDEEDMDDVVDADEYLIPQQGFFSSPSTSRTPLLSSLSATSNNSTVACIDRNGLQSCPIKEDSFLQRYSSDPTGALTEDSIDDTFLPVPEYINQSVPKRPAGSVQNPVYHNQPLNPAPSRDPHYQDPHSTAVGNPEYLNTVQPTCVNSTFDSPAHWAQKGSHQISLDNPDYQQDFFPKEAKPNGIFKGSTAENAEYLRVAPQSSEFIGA

Row | SMILES | composite z-score [1] | z-score [2] | z-score [3] | z-score [4] | composite z-score [5] | z-score [6] | composite z-score [7] | composite z-score [8] | composite z-score [9] | composite z-score [10] | composite z-score [11] | composite z-score [12] | composite z-score [13] | z-score [14] | composite z-score [15] | composite z-score [16] | composite z-score [17] | composite z-score [18] | composite z-score [19] | composite z-score [20]
1 | C=C[C@@H](O)[C@H]1CC(c2ccccc2)=NO1 | -0.425 | -0.347 (inactive) | -0.954 (inactive) | -0.657 (inactive) | -0.141 | 1.13 (inactive) | -0.0339 | -0.174 | -0.872 | -0.0844 | 1.46 | -0.187 | 0.0537 | 0.147 (inactive) | 0.0244 | -0.408 | 0.449 | 0.046 | 0.271 | 0.614
2 | CC1(C)[C@@H]2CC(C(O)C3C=CC4C(=O)N(c5ccccc5)C(=O)C4N3Nc3ccccc3F)=C[C@@H]1C2 (stereo not given in full) | 1.53 | -0.601 (inactive) | 0.5 (inactive) | -0.382 (inactive) | 3.19 | -0.117 (inactive) | 0.155 | 0.791 | 1.06 | 0.0066 | 1.4 | 0.26 | 0.471 | -1.75 (inactive) | 1.34 | 1.31 | 0.4 | 1.31 | 0.122 | 0.603
3 | CCCc1cc2c(n1Cc1ccc(OC)cc1)C(C)C1CN(C(=O)c3ccccc3)C(C)(C(=O)OC)C21 (stereo not given) | 1.34 | 0.461 (inactive) | 0.815 (inactive) | 1.64 (inactive) | 3.37 | -1.21 (inactive) | 0.8 | -0.758 | 1.05 | 0.389 | 0.862 | 1.27 | 1.59 | -1.94 (inactive) | 0.303 | 0.482 | -0.409 | 0.324 | -1.71 | 1.43
4 | C=C(C)[C@@H]1CC=C(C(O)C2C=CC3C(=O)N(C4CCCCC4)C(=O)C3N2Nc2ccc(OC)cc2)CC1 (stereo not given in full) | 1.55 | 0.188 (inactive) | 0.707 (inactive) | 0.785 (inactive) | 3.27 | -0.357 (inactive) | -0.0009 | 0.593 | 1.07 | -0.0034 | 1.37 | 0.326 | 0.826 | -0.603 (inactive) | 1.03 | 1.31 | 0.367 | 1.37 | 0.21 | 0.918
5 | CC(C)C[C@H]1NC(=O)[C@H](C)NC(=O)[C@@]23C(=O)N[C@@H](Cc4ccccc4)C2[C@H](C)[C@@]2(C)O[C@H]2C3/C=C/C/C=C\CNC1=O (stereo not given in full) | 0.653 | -1.14 (inactive) | -1.25 (inactive) | -1.07 (inactive) | 2.44 | -0.847 (inactive) | -0.27 | -0.344 | 0.0715 | -0.158 | 0.0682 | -0.597 | -0.376 | 0.271 (inactive) | -0.148 | -0.294 | -0.0275 | 0.461 | 0.29 | 1.55
